Screens deposited in PubChem by National Center for Advancing Translational Sciences (NCATS).
In the library only some 8.7% were active in any assay of this set; here they are far more common.
HP1b chromo inh: inhibitors of HP1-beta chromodomain binding to methylated histone tails; P83916; AlphaScreen HP1-beta / biotin-H3K9me3 peptide binding; Potency, µM (top dose mostly 114 µM), without a hit: top-dose activity change, negative = inhibition, hits mostly inhibitors; 0.56% of 390,000 active; further: nearly all actives have a fitted effect of over 70% in size
Target sequence (P83916 whole entry, looked up): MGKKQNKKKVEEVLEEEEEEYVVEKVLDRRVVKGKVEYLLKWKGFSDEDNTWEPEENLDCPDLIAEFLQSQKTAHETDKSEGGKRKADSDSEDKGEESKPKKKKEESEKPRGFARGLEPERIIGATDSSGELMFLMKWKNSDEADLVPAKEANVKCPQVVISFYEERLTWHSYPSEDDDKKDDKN
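Compound inhibition of the preformed complex between 50 nM HP1-beta and 50 nM biotinylated H3K9me3 peptide was read by AlphaScreen. Buffer was PBS pH 7.4 with 0.01% Tween-20. Incubations ran 30 min at room temperature, with 10 ug/mL donor/acceptor beads.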
JMJD2A Tudor: blocks the human JMJD2A Tudor domain; O75164; AlphaScreen JMJD2A-Tudor / H3K4me3 peptide binding; Potency, µM (titrated, usually from 114 µM), without a hit: at the highest dose activity change, negative = inhibition, actives largely listed as inhibitors; 4.4% of 390,000 active; further: on the % scale 0 is the no-effect control and ±100 the full control effect; nearly all actives have a fitted effect of over 50% in size
Sfp PPTase inh: blocks B. subtilis Sfp PPTase activity | AID 1490 | Potency, µM, without a hit: largest response in the series, negative = inhibition, usual class: inhibitors | 3.5% of 310,000 active | Biochemical Sfp PPTase activity, qHTS;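 further: the enzyme is Sfp with the accession as filed and its product quenches rhodamine fluorescence; 0% = enzyme reaction without inhibitor and -100% = no enzyme wells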
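With Hepes-Na pH 7.6 buffer containing 10 mM MgCl2, Sfp (15 nM) modified BHQ-2-YbbR (12.5 uM) using rhodamine-CoA (5 uM). Two reads 30 minutes apart at 525/598 nm yielded each well's rate.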
BAZ2B block: blocks human BAZ2B | AlphaScreen BAZ2B-H3K14Ac peptide displacement | Potency, µM (highest dose often 114 µM), for the others: at the top dose activity change, negative = inhibition, actives largely listed as inhibitors | 4.4% of 360,000 active | AID 504333; further: on the % scale 0 is the no-effect control and ±100 the full control effect; nearly all actives have a fitted effect of over 60% in size
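Multi-concentration screen (max 110 uM) measuring displacement of acetylated histone H3 peptide from BAZ2B by AlphaScreen, using 50 nM protein, 50 nM peptide and 10 ug/mL streptavidin donor plus Ni-chelate acceptor beads.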
G9a inh: G9a (human) methyltransferase inhibition; 8.8% of 350,000 active; Q96KQ7; AID 504332; G9a H3K9 monomethylation, AlphaScreen, 2 h; Potency, µM (highest dose often 102 µM), for inactives: at the highest dose activity, negative = inhibition, hits mostly inhibitors; further: on the % scale 0 is the no-effect control and ±100 the full control effect; nearly all actives have a fitted effect of over 75% in size
Target sequence (Q96KQ7 913-1193 limits assumed): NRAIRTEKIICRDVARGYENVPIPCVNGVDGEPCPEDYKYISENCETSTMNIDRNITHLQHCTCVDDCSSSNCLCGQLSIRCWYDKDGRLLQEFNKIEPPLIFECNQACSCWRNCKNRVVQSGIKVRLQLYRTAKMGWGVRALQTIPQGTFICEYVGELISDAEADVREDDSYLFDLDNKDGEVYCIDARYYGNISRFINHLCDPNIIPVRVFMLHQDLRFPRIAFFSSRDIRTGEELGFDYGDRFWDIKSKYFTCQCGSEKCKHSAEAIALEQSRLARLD
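AlphaScreen read-out: biotin-H3K9 peptide (500 nM) methylation by 20 nM enzyme with 20 uM SAM, 2 h at room temperature after 15 min compound preincubation; anti-monomethyl H3K9 antibody plus donor/acceptor beads, 10 min dark.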
12-LOX inh: inhibitors of human 12S-lipoxygenase ALOX12; P18054; purified 12hLO, xylenol orange hydroperoxide absorbance; Potency, µM (doses to about 108 µM), without a hit: at the top dose activity change, negative = inhibition, hits mostly inhibitors; 1.1% of 580,000 active; AID 1671190; further: on the % scale 0 is the no-effect control and ±100 the full control effect
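Hydroperoxide product was detected by ferrous iron/xylenol orange as the 573 to 405 nm absorbance ratio. Arachidonic acid at 40 uM (final) was turned over for 30 min at room temperature by 150 nM human 12hLO, pH 7.0 Hepes buffer, after 15 min compound preincubation.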
The depositor's hits bear a star; ? = inconclusive; nt = no result shown; [ ] = remark or other dose. The call rests on the fitted dose curve; in most records, active means well fitted curve in the direction sought with a large enough effect; inconclusive means small, poorly fitted or top-dose-only effect, or another doubt; inactive means no such curve, though single readings can be large; an effect the other way counts as inactive or inconclusive. Potency means the concentration at half of the fitted maximal effect.

SMILES | HP1b chromo inh | JMJD2A Tudor | Sfp PPTase inh | BAZ2B block | G9a inh | 12-LOX inh
Cc1ccc(C(=O)N2CCC(c3nc(-c4ccccc4)no3)C2)s1 (configuration not stated) | nt | nt | nt | nt | nt | -1%
O=C(COc1ccc(F)cc1)N1CCC(Oc2ncccc2C(=O)N2CCCCC2)C1 (configuration not stated) | nt | nt | nt | nt | nt | 13%
O=C(NCC(c1cccs1)N1CCOCC1)c1ccc([N+](=O)[O-])cc1 (configuration not stated) | 12% | -10% | 4% | -1% | -9% | -10%
COc1ccc(-c2cn3cccnc3n2)cc1NC(=O)c1ccc(Br)o1 | 36% | ? | ? | ? | 2.8µM* | 2%
Cc1ccc2c(COC(=O)C3CCC(C(C)(C)C)CC3)cc(=O)oc2c1C (configuration not stated) | nt | nt | nt | nt | nt | 16%
O=C(CCn1cnc2sc3c(c2c1=O)CCCC3)NC1CCS(=O)(=O)C1 (configuration not stated) | nt | nt | nt | nt | nt | 15%
COC(=O)CN1CCN(C(=O)c2ccco2)CC1 | 38% | 16% | -20% | -12% | nt | -19%
O=[N+]([O-])c1ccc(CNc2cccc(Cl)c2)s1 | -11% | ? | -2% | ? | 45µM* | ?
O=C(Nc1nc2ccsc2c(=O)s1)C1CCC1 | 27% | 4% | ? | -12% | 1% | 45%
CN1C(=O)CCCCC1C(=O)NC1CCCC1 (configuration not stated) | nt | nt | nt | nt | nt | 13%
S=C(NCCCN(Cc1ccc(Cl)c(Cl)c1)c1ccc(Br)cn1)NCCc1cnc[nH]1 | nt | 40µM* | nt | nt | nt | nt
COc1ccc2c(c1)Sc1ccccc1N2CCN(C)C | 32µM* | ? | -15% | 25µM* | ? | nt
COC(=O)[C@@]1(Cc2ccccc2)[C@H]2C(=O)N(Cc3ccccc3)C(=O)[C@H]2[C@H]2CN=C(SCc3ccccc3)N21 | 29% | ? | nt | nt | nt | -15%
COc1ccc(CCNC2=C(Cl)C(=O)N(CCc3ccc(OC)c(OC)c3)C2=O)cc1OC | 28% | 15% | -16% | 12% | -2%[59 µM] | 0%
O=S(=O)(O)c1cc(O)c(N=Nc2ccc(O)cc2O)c2ccccc12 | ? | 3.5µM* | nt | nt | nt | 8.9µM*
COc1ccc(NC(=O)N[C@@H](CCSC)C(=O)O)c(OC)c1 | nt | nt | nt | nt | nt | 10%
O=C(COc1c(Br)cc(Br)c2cccnc12)Nc1ccccc1F | 18% | -22% | -13% | 50µM* | 45µM* | ?
COc1ccc(NC(=O)COc2ccc(C)c(C)c2)cc1S(=O)(=O)N1CCCCC1 | 31% | -12% | nt | 2% | 56µM* | -12%
CCN(CC)[C@@H](C)CN1c2ccccc2Sc2ccccc21 | nt | nt | 11% | nt | 8.9µM* | nt
CC(C)Nc1oc(-c2cccc3ccccc23)nc1C#N | -8% | 27% | -7% | -34% | 45µM* | ?
Cc1ccc([N+](=O)[O-])c(NC(=O)COc2ncnc3ccccc23)c1C | nt | nt | nt | nt | nt | -11%
Cc1noc(C)c1-c1cc2c(cc(C)n2C)c(-c2cnn(C)c2)n1 | nt | nt | nt | nt | nt | -16%[176 µM]
O=S(=O)(Cc1ccccc1)Nc1cc(F)cc(F)c1 | nt | nt | nt | nt | nt | -27%
CC(C)C[C@@H](CNCC(=O)[C@H](Cc1c[nH]c2ccccc12)NC(=O)c1[nH]cnc1C(=O)N[C@H](CN)CC(C)C)NC(=O)c1nc[nH]c1C(=O)N[C@@H](CC(=O)O)C(=O)O | ? | 40µM* | nt | nt | nt | ?
CN(C)c1ccc(NC(=O)CCN2CCN(c3ccccn3)CC2)cc1 | 3% | -32% | -5% | -29% | 50µM* | 7%
SMILES | HP1b chromo inh | JMJD2A Tudor | Sfp PPTase inh | BAZ2B block | G9a inh | 12-LOX inh
OCCC#Cc1c(-c2ccsc2)sc2ccccc12 | 18% | -14% | 3% | -4% | 11µM* | ?
COc1ccc(-c2cn(C)c(=O)n3cc(COc4ccccc4)nc23)c(C)c1 | nt | nt | nt | nt | nt | 18%[176 µM]
Brc1ccc(CNCc2cccs2)cc1 | 35% | 9% | 4% | 1% | 19%[59 µM] | 1%
Cc1csc(=NC(=O)c2ccccc2)n1Cc1ccco1 | -5% | -21% | -6% | -37% | ? | 8%
CCOC(=O)c1c(/N=C/C2=C(O)CCCC2=O)sc2c1CCCC2 | 64% | -7% | -26% | -1% | -33%[59 µM] | 0%
CCOc1cc(C#N)ccc1OCC(=O)c1ccc2c(c1)CCCC2 | nt | nt | nt | nt | nt | -16%
CC(=O)c1ccc(N/N=C2/CCCNC2=O)cc1 | 36% | -30% | 16% | -2% | 25% | -41%
O=C(CCN1C(=O)/C(=C\c2ccccc2F)SC1=S)Nc1ccc(C(=O)O)c(O)c1 | nt | nt | 4% | ? | 79µM* | ?
CCN1C(=O)/C(=C/c2ccc(OCc3ccc(C(=O)O)cc3)c(Cl)c2)NC1=S | -5% | ? | 19% | ? | 71µM* | -2%
CCN1C(=O)C(Cc2ccc(OC)cc2OC)c2ccccc21 (configuration not stated) | nt | nt | nt | nt | nt | -18%
CCN1CCN(CCCNC(=O)c2ccc(/C=C3/Sc4ccccc4N(Cc4ccccc4F)C3=O)cc2)CC1 | -3% | 40µM* | 50µM* | ? | ? | -27%
c1ccc(-c2nc(NCC3CCCO3)c3ccccc3n2)nc1 (configuration not stated) | 53% | 89µM* | ? | ? | 11%[59 µM] | 0%
Cn1c(SCc2ccc(C#N)cc2)nnc1-c1ccccc1 | 27% | -6% | 9% | -8% | ? | 12%
COC(=O)c1ccccc1C(=O)N1CCCC(CCC(=O)NCc2ccc(F)c(F)c2)C1 (configuration not stated) | 49% | -4% | -11% | -26% | 5.6µM* | 0%
Cc1ccccc1CC(=O)Nc1cccc(-c2nnc3n2CCCC3)c1 | nt | nt | nt | nt | nt | 26%
N#Cc1c(Cl)nc(-c2ccncc2)nc1-c1ccccc1 | 50% | ? | -5% | 79µM* | 28µM* | -7%
c1ccc(CCNCCCOc2cccc3ccccc23)cc1 | -31% | 40µM* | -20% | -35% | -5%[12.7 µM] | ?
CCn1cc(C(=O)O)c(=O)c2cnc(N3CCN(C(=S)NC(=O)c4ccc(Br)cc4)CC3)nc21 | 27% | 56µM* | 22% | 1% | nt | nt
CC(=O)N1CCN(C(=S)NC(=O)c2ccc(F)cc2)CC1 | 10% | 1.6µM* | nt | nt | nt | -12%
O=C(C[n+]1cc(-c2ccccc2)n2c1CCCCC2)c1ccc(Cl)cc1 | 44% | 3% | 4% | -3% | -9%[59 µM] | -3%
CCOc1ccc(Nc2nc(-c3sc(N)nc3C)cs2)cc1 | ? | 50µM* | -16% | 45µM* | 35µM* | 5%
Cc1cccc(C)c1NC(=O)CNC(=O)Cc1nc(-c2ccccc2)oc1C | nt | nt | nt | nt | nt | -13%
COc1ccc2c(c1)C1NC(=S)NC(C)(O2)C1C(=O)Nc1ccc(C)cc1C (configuration not stated) | 44% | -1% | 6% | -2% | ? | ?
O=C(CSc1ncc(C(F)(F)F)cc1Cl)N1CCc2ccccc21 | nt | nt | nt | nt | nt | 15%
CC(O)CSc1nc2c(c(=O)[nH]c(=O)n2C)n1CC(O)COc1ccccc1 (configuration not stated) | -9% | -4% | -41% | -20% | 11µM* | ?
